Reference: PubChem BioAssay

target: Voltage-gated potassium channel subunit beta-2 (Rattus norvegicus) (UniProt P62483); experiment: KvBeta positive modulators, primary screen, biochemical, NADPH fluorescence (AID 623); settings: Recombinant KvBeta, NADPH fluorescence decrease slope, 10 min; at 10 µM; hits give low values;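 note: fluorescence intensity change per second fitted from 20 to 320 s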
Sequence (P62483 whole entry, looked up): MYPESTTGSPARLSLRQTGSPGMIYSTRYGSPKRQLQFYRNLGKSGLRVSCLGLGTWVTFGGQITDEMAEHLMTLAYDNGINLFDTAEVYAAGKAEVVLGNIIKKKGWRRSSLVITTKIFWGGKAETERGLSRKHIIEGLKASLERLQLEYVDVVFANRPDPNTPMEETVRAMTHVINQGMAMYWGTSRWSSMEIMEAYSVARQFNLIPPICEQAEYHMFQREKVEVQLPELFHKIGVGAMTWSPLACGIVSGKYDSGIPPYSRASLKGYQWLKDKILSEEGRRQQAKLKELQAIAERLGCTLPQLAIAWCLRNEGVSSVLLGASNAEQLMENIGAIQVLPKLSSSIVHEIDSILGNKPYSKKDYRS

NADPH fluorescence slope, inactive:
Cn1c(SCC(=O)c2ccc(-c3ccccc3)cc2)nnc1-c1ccco1 -5.4e-05
Cc1ccccc1NC(=O)CSc1nnc(Cc2cccn2C)n1-c1ccc(F)cc1 1.1e-05
CC(=O)N1CCc2c(sc(NC(=O)c3ccc(S(=O)(=O)N(C)C)cc3)c2C#N)C1 -3.5e-05
Cc1c(NC(=O)c2nn(C)c(=O)c3ccccc23)c(=O)n(-c2ccccc2)n1C -1.3e-05
CCOC(=O)C1C(=O)N(C(=O)c2ccc(OC)cc2)CC1c1ccccc1 (stereo not given) -0.000151
C=CCSc1nnc(-c2cccnc2)o1 -5.1e-05
O=C(CCCn1c(=S)[nH]c2cc3c(cc2c1=O)OCO3)N1CCN(c2ccccc2F)CC1 -4.7e-05
COc1ccc(OCC(=O)Nc2ccc(N3CCOCC3)c(Cl)c2)cc1 -1.5e-05
CCNc1ccc2c(Cl)cc(=O)oc2c1 -3e-05
Cc1cc(Br)ccc1NC(=O)CCN1C(=O)c2ccncc2C1=O -3.1e-05
CC(=O)Nc1ccc(S(=O)(=O)N2CCN(C(=O)CCC3CCCC3)CC2)cc1 5.8e-05
Cc1ccccc1NC(=O)C1CCCN(S(=O)(=O)c2cccc3cccnc23)C1 (stereo not given) 1.2e-05
C(#Cc1ccccc1)Cn1nnc2ccccc21 -2.1e-05
COc1ccccc1N1CCN(C/C(O)=C(\C#N)c2nc(-c3ccccc3)cs2)CC1 4.6e-05
Cn1c(CN2CCOCC2)nnc1SCC(=O)NCCc1ccccc1 6.8e-06
Nc1nc(CSc2nc3ccccc3[nH]2)nc(N2CCOCC2)n1 -3.7e-05
CN1CCN(c2nc(-c3ccncc3)nc3ccccc23)CC1 -3.7e-05
Cc1cc(=O)[nH]c(SCC(=O)NCc2ccco2)n1 -7.3e-05
COc1ccc(NC(=O)NCCN2C(=O)C3C4C=CC(C4)C3C2=O)cc1 (stereo not given) -3.1e-05
CCC(=O)c1ccc(OCC(O)CN2CCN(S(=O)(=O)N3CCCCC3)CC2)cc1 (stereo not given) -1.7e-05
O=C(c1cccs1)N(Cc1ccco1)Cc1cc2ccccc2[nH]c1=O -3.2e-05
COc1cccc(NC(=O)C2CCN(c3ncccn3)CC2)c1 -1.9e-05
CC(=O)Nc1ccc(-c2nn[nH]n2)cc1Cl -2.3e-05
COc1cccc(N(C(=O)c2ccco2)C(C(=O)NC2CCCC2)c2ccc(N(C)C)cc2)c1 (stereo not given) -0.000142
CCN(CC)C(=O)C1CCC(CNS(=O)(=O)c2cccc3cccnc23)CC1 (stereo not given) -2.6e-05
COc1ccc(C(=O)COC(=O)CCn2nnc(-c3cccs3)n2)cc1 1.6e-05
Fc1cccc(-c2cc3nc4c(c(N5CCN(c6cnccn6)CC5)n3n2)CCCC4)c1 -2.7e-05
Cc1ccc(Nc2cc(C)nc3ncnn23)c(Cl)c1 4.8e-06
O=C1CCC(c2ccccc2)N1C(=O)c1cccnc1 (stereo not given) -6.9e-05
CC1CCc2c(sc3c2C2=NS(=O)(=O)CCN2C=N3)C1 (stereo not given) -6.8e-05
CCn1c(SCc2nc(-c3cccs3)no2)nnc1-c1c[nH]c2ccccc12 1.2e-05
CC(CN1CCCCC1)OC(=O)c1ccc2c(c1)OCO2 (stereo not given) -3.4e-05
CN1CCN(S(=O)(=O)c2ccc(NC(=O)Nc3cccc(Cl)c3)cc2)CC1 -3e-05
CCC(C)OC(=O)c1[nH]c2c(c1C)C(=O)CC(c1ccc(N(C)C)cc1)C2 (stereo not given) -3.4e-06
COc1cccc(C=Nc2ccc3c(c2)OCCO3)c1O -3.1e-05
O=C(Cn1ncc2c1-c1ccccc1OC2)Nc1ccc(Cl)cn1 -3.2e-05
CCOC(=O)c1c(C)n(C)c2c(C)cc(O)c(OC(C)=O)c12 -7.1e-06
COc1ccccc1CCNC(=O)C1CCCO1 (stereo not given) -1.9e-05
CCCSc1nnc2nc3c(nn12)c1ccccc1n3C -6.9e-05
CCN(CCNC(=O)C1CCN(S(=O)(=O)c2cccc3cccnc23)CC1)c1ccccc1 2.5e-05
